Source: the supplement of paper PMC7669877
± gives the uncertainty stated by the source.

System: Candidatus Liberibacter solanacearum in potato hairy roots
Experiment: relative CLso titer (% of untreated control); higher = less inhibition of bacterial titer
Conditions: 10 µM; 72 h
Method: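 Primary screen of ~220 Spectrum collection (MicroSource) compounds at 10 µM (0.1% DMSO) on Candidatus Liberibacter solanacearum-infected potato hairy roots in multi-well plates (Gamborg B-5 medium, vacuum infiltrated, 21 °C, dark, 72 h). CLso titer was measured by qPCR of 16S rDNA normalised to potato RPL2 (2^-ddCq), pairwise-standardised against untreated controls, averaged over two biological replicates and expressed as % of untreated.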

| SMILES | relative CLso titer |
| --- | --- |
| CCOC(=O)[C@H](CCc1ccccc1)N[C@@H](C)C(=O)N(CC(=O)O)C1Cc2ccccc2C1 | 90.7 ± 30% |
| CCCCOc1ccc(OCCCN2CCOCC2)cc1 | 106 ± 37% |
| CO/N=C(\C(=O)N[C@@H]1C(=O)N2C(C(=O)O)=C(COC(C)=O)CS[C@H]12)c1csc(N)n1 | 68.6 ± 14% |
| C1CCN2C[C@@H]3C[C@@H](CN4CCCC[C@@H]34)[C@H]2C1 | 93.9 ± 8% |
| CO/N=C(\C(=O)N[C@@H]1C(=O)N2C(C(=O)O)=C(COC(N)=O)CS[C@H]12)c1ccco1 | 149 ± 29% |
| COc1ccc(O)cc1 | 173 ± 58% |
| OCC(S)CS (stereo not given) | 67.2 ± 36% |
| CC1=C(/C=C/C(C)=C/C=C/C(C)=C/CO)C(C)(C)CCC1 | 195 ± 25% |
| Nc1ccc(S(=O)(=O)Nc2ccc(Cl)nn2)cc1 | 52.4 ± 4.8% |
| CNC[C@H](O)c1ccc(O)c(O)c1 | 173 ± 86% |
| O=C(O)c1cc(=O)c2c(OCC(O)COc3cccc4oc(C(=O)O)cc(=O)c34)cccc2o1 | 58 ± 9.1% |
| Cc1cc(C2CCCCC2)n(O)c(=O)c1 | 44.1 ± 7.6% |
| Nc1ccn([C@@H]2O[C@H](CO)[C@@H](O)[C@@H]2O)c(=O)n1 | 83.2 ± 46% |
| COc1cnc(NS(=O)(=O)c2ccc(N)cc2)nc1 | 119 ± 37% |
| CN(C)CCOC(=O)C(c1ccccc1)C1(O)CCCC1 (stereo not given) | 23.4 ± 4.1% |
| CC(=O)OCC(=O)[C@@]1(O)CC[C@H]2[C@@H]3CCC4=CC(=O)CC[C@]4(C)[C@H]3C(=O)C[C@@]21C | 27.6 ± 3% |
| Cc1onc(-c2c(Cl)cccc2Cl)c1C(=O)N[C@@H]1C(=O)N2[C@@H]1SC(C)(C)[C@@H]2C(=O)O | 145 ± 34% |
| CNCCCN1c2ccccc2CCc2ccccc21 | 144 ± 1.5% |
| CN1CCN(C(c2ccccc2)c2ccccc2)CC1 | 105 ± 31% |
| Nc1ccc(C(=O)Oc2ccccc2)c(O)c1 | 102 ± 12% |

| SMILES | relative CLso titer |
| --- | --- |
| CN(C)[C@@H]1C(O)=C(C(N)=O)C(=O)[C@@]2(O)C(O)=C3C(=O)c4c(O)ccc(Cl)c4[C@@](C)(O)[C@H]3C[C@@H]12 | 35.8 ± 4.5% |
| CCCOc1cc(N)ccc1C(=O)OCCN(CC)CC | 102 ± 10% |
| COc1ccc(C[C@H](N)C(=O)N[C@H]2[C@@H](O)[C@H](n3cnc4c(N(C)C)ncnc43)O[C@@H]2CO)cc1 | 91.8 ± 5.9% |
| COc1ccc2c3c1O[C@H]1C[C@@H](O)C=C[C@@]31CCN(C)C2 | 104 ± 28% |
| CC(C)NCC(O)COc1ccc(CC(N)=O)cc1 (stereo not given) | 106 ± 58% |
| Nc1cccc2c1CN(C1CCC(=O)NC1=O)C2=O (stereo not given) | 143 ± 43% |
| CC(=O)Oc1cc2c(s1)CCN(C(C(=O)C1CC1)c1ccccc1F)C2 (stereo not given) | 55.4 ± 2.9% |
| Nc1ncn([C@@H]2O[C@H](CO)[C@@H](O)[C@H]2O)c(=O)n1 | 64.8 ± 5.8% |
| CCCC(C(=O)OCCN(CC)CC)(c1ccccc1)c1ccccc1 | 112 ± 16% |
| O=C(O)P(=O)(O)O | 165 ± 29% |
| Clc1ccc(COC(Cn2ccnc2)c2ccc(Cl)cc2Cl)cc1 (stereo not given) | 101 ± 35% |
| C[C@]12CC[C@@H]3c4ccc(O)cc4CC[C@H]3[C@@H]1CC[C@@H]2O | 126 ± 25% |
| CCn1nc(C(=O)O)c(=O)c2cc3c(cc21)OCO3 | 28.6 ± 0.62% |
| CO[C@@]1(NC(=O)CSCC#N)C(=O)N2C(C(=O)O)=C(CSc3nnnn3C)CS[C@@H]21 | 114 ± 30% |
| CN(CCOc1ccc(CC2SC(=O)NC2=O)cc1)c1ccccn1 (stereo not given) | 87.5 ± 30% |
| C[C@@H]1NC(=O)[C@@H](N)CNC(=O)[C@H](C2CCNC(=N)N2)NC(=O)/C(=C/NC(N)=O)NC(=O)[C@H](CNC(=O)CC(N)CCCN)NC1=O.N=C1NCCC([C@@H]2NC(=O)/C(=C/NC(N)=O)NC(=O)[C@H](CNC(=O)CC(N)CCCN)NC(=O)[C@H](CO)NC(=O)[C@@H](N)CNC2=O)N1 (stereo not given in full) | 63.2 ± 9.8% |
| CCC(=O)O[C@H]1[C@H](O[C@@H]2[C@@H](C)[C@H](O[C@H]3C[C@@](C)(OC)[C@@H](O)[C@H](C)O3)[C@@H](C)C(=O)O[C@H](CC)[C@@](C)(O)[C@H](O)[C@@H](C)C(=O)[C@H](C)C[C@@]2(C)O)O[C@H](C)C[C@@H]1N(C)C | 108 ± 26% |
| COc1ccc([C@H]2COc3c(ccc(O)c3OC)C2)c(OC)c1O | 35.5 ± 2.5% |
| CN(C)CC[C@@H](c1ccc(Cl)cc1)c1ccccn1 | 48.1 ± 3.8% |
| Cn1c(=O)c2c(ncn2C)n(C)c1=O | 42.2 ± 4.3% |
